Test systems include SK-MEL-2 melanoma; EKVX NSCLC; SN12C renal; UO-31 renal; TK-10 renal; ACHN renal; CAKI-1 renal; A498 renal; CCRF-CEM leukemia; MOLT-4 leukemia; SR leukemia; RPMI-8226 leukemia; OVCAR-8 ovarian; OVCAR-5 ovarian; OVCAR-4 ovarian; SK-OV-3 ovarian; IGROV1 ovarian; OVCAR-3 ovarian; HS 578T breast; NCI/ADR-RES ovarian.
Test in all cases: NCI-60 one-dose screen, 48 h (100 = growth as untreated, 0 = no growth, -100 = all killed)
Conditions in all cases: 10 µM unless noted

About 83,000 compounds went through this panel and 20% of them were active in at least one assay; those are over-represented in the sample as a whole.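 A percent growth of 40 corresponds to 60% growth inhibition; 0 means no net growth; -100 means all cells died. Active threshold: below 10.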 Values without a mark were called inactive. Active and inactive are the calls of the source.

Turning to `N#Cc1c(N)n2c(nc1=Nc1ccc(Cl)cc1)sc1cc(Cl)ccc12`, the growth in the assay on SK-MEL-2 melanoma was 69.8%; with EKVX NSCLC, 62.3%; with SN12C renal it was 88.4%; with UO-31 renal, 61.3%; in the assay on TK-10 renal, 108%; with ACHN renal, 91.3%. In addition, the growth in the assay on CAKI-1 renal was 75.5%; with A498 renal, 91.1%; in the assay with CCRF-CEM leukemia, 92%; in the assay on MOLT-4 leukemia it was 27.8%; in the assay on SR leukemia it was 22.6%; in the assay on RPMI-8226 leukemia it was 87.2%. Moreover, the growth was 64.9% in the assay with OVCAR-8 ovarian; 105% in the assay with OVCAR-5 ovarian; 63.1% in the assay with OVCAR-4 ovarian; 77.2% in the assay with SK-OV-3 ovarian; 95.9% in the assay with IGROV1 ovarian; 98.1% in the assay with OVCAR-3 ovarian. Moreover, the growth in the assay with HS 578T breast is 33.3%; in the assay with NCI/ADR-RES ovarian, 73.1%.
Take `CCCCCCNc1cc(C)nc2ccc(OC)cc12`: the growth was 73.7% with SK-MEL-2 melanoma; 65.7% in the assay on EKVX NSCLC; 67.9% in the assay on SN12C renal; 40.4% in the assay with UO-31 renal; 80.4% with TK-10 renal; 76.4% with ACHN renal. Moreover, the growth in the assay on CAKI-1 renal was 70.9%; with A498 renal it was 22%; in the assay on CCRF-CEM leukemia, 60.7%; with MOLT-4 leukemia, 50.4%; in the assay with SR leukemia, 23.2%; in the assay on RPMI-8226 leukemia, 34.4%. In addition, the growth in the assay with OVCAR-8 ovarian was 65.3%; in the assay with OVCAR-5 ovarian, 64.4%; in the assay on OVCAR-4 ovarian, 55%; with SK-OV-3 ovarian it was 73.8%; in the assay with IGROV1 ovarian, 55.5%; in the assay with OVCAR-3 ovarian, 65.8%. In addition, the growth was 87% in the assay on HS 578T breast and 45.1% with NCI/ADR-RES ovarian.
Consider `Cc1ccc(NC(=O)C(Cl)Cl)cc1`, for which the growth with SK-MEL-2 melanoma is 83.6%; with EKVX NSCLC, 109%; in the assay on SN12C renal, 98.9%; in the assay with UO-31 renal, 83%; in the assay on TK-10 renal, 94.3%; with ACHN renal, 100%. Moreover, the growth with CAKI-1 renal was 103%; in the assay on A498 renal, 80.9%; in the assay on CCRF-CEM leukemia, 100%; in the assay on MOLT-4 leukemia it was 14.2%; with SR leukemia, 97.2%; in the assay with RPMI-8226 leukemia, 97%. For the same molecule, the growth in the assay with OVCAR-8 ovarian is 99.5%; with OVCAR-5 ovarian it was 98.5%; with OVCAR-4 ovarian, 116%; in the assay on SK-OV-3 ovarian it was 105%; in the assay with IGROV1 ovarian, 95.4%; in the assay on OVCAR-3 ovarian, 112%. The growth in the assay on HS 578T breast was 102%; in the assay on NCI/ADR-RES ovarian it was 99.9%.
With `Cc1nn(-c2ccccc2)c2c1C(c1ccc([N+](=O)[O-])cc1)C(C#N)=C(N)O2` (stereo not given), the growth was 123% with SK-MEL-2 melanoma; 115% in the assay on EKVX NSCLC; 101% in the assay on SN12C renal; 70.4% in the assay on UO-31 renal; 141% in the assay on TK-10 renal; 108% in the assay on ACHN renal. The growth in the assay with CAKI-1 renal was 115%; in the assay on A498 renal, 111%; in the assay on CCRF-CEM leukemia, 90.3%; in the assay on MOLT-4 leukemia, 101%; in the assay with SR leukemia, 91.5%; with RPMI-8226 leukemia, 74.1%. The growth is 90.9% with OVCAR-8 ovarian; 106% with OVCAR-5 ovarian; 100% in the assay with OVCAR-4 ovarian; 107% in the assay on SK-OV-3 ovarian; 82.9% with IGROV1 ovarian; 122% in the assay with OVCAR-3 ovarian. The growth with HS 578T breast is 103%; with NCI/ADR-RES ovarian it was 104%.
Regarding `CC(=O)c1sc(-c2ccccc2)cc1N`, the growth was 109% with SK-MEL-2 melanoma; 44.4% in the assay on EKVX NSCLC; 96.1% in the assay on SN12C renal; 88.6% in the assay on UO-31 renal; 101% with TK-10 renal; 104% with ACHN renal. For the same molecule, the growth in the assay on CAKI-1 renal was 92.9%; with A498 renal, 84.4%; with CCRF-CEM leukemia it was 96.6%; with MOLT-4 leukemia, 91.7%; in the assay on SR leukemia it was 88.4%; in the assay on RPMI-8226 leukemia, 98.1%. Further, the growth in the assay on OVCAR-8 ovarian was 92.8%; in the assay on OVCAR-5 ovarian, 100%; in the assay on OVCAR-4 ovarian, 94.2%; with SK-OV-3 ovarian, 89.6%; with IGROV1 ovarian, 105%; in the assay on OVCAR-3 ovarian, 103%. Besides, the growth was 89.1% with HS 578T breast and 105% in the assay on NCI/ADR-RES ovarian.
Consider `CCCCCCCC/C=C\CCCCCCCC(=O)Oc1cccc2cccnc12`, for which the growth with SK-MEL-2 melanoma was 140%; with EKVX NSCLC it was 95.1%; with SN12C renal it was 88.9%; with UO-31 renal, 88.3%; with TK-10 renal, 120%; in the assay on ACHN renal, 103%. Further, the growth with CAKI-1 renal is -0.06% (active); in the assay with A498 renal, 121%; in the assay with CCRF-CEM leukemia, 96.3%; in the assay on MOLT-4 leukemia, 80.3%; with SR leukemia, 45.9%; with RPMI-8226 leukemia, 297%. In addition, the growth in the assay with OVCAR-8 ovarian was 89.7%; with OVCAR-5 ovarian, 104%; with OVCAR-4 ovarian it was 128%; with SK-OV-3 ovarian it was 112%; in the assay on IGROV1 ovarian, 85.4%; in the assay on OVCAR-3 ovarian, -2.34% (active). For the same molecule, the growth in the assay with HS 578T breast is 138%; with NCI/ADR-RES ovarian, 99.1%.
For `COc1ccc(N(C)c2nc(Cl)nc3cnn(C)c23)cc1`, the growth is 22.2% with SK-MEL-2 melanoma; 46.1% in the assay on EKVX NSCLC; 27.8% in the assay with SN12C renal; 34% in the assay with UO-31 renal; 50.9% in the assay on TK-10 renal; 23.9% in the assay with ACHN renal. In addition, the growth in the assay with CAKI-1 renal was 22.9%; in the assay with A498 renal it was -9.16% (active); in the assay with CCRF-CEM leukemia it was 13%; with MOLT-4 leukemia, 14.9%; in the assay with SR leukemia, 13.2%; with RPMI-8226 leukemia it was 28.2%. Besides, the growth was 12.6% with OVCAR-8 ovarian; 33% in the assay with OVCAR-5 ovarian; 48.2% in the assay on OVCAR-4 ovarian; 10.6% with SK-OV-3 ovarian; 23.7% in the assay on IGROV1 ovarian; 4.74% (active) in the assay with OVCAR-3 ovarian. In addition, the figures for the growth in the assay with HS 578T breast and with NCI/ADR-RES ovarian were 37.8% and 2.72% (active), respectively.

The values are drawn from PubChem BioAssay (NCI).
